From PubChem BioAssay
Calls of active or inactive are those of the source. Unless noted, the rule behind the calls is not given here.

Key:
[1] = test system: Wnt5a (protein binding on small-molecule microarray); assay: small molecules binding Wnt5a protein – biophysical, small-molecule microarray, 635/667 nm fluorescence, primary screen (AID 1142); details: 635 nm fluorescence, higher = more signal;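 note: fluorescence read at 667 nm with signal to noise per printed feature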
[2] = ATP-based viability of Huh7 replicon cells – cell-based, CellTiter-Glo luminescence, basal, 48 h, cytotoxicity control for HCV replication inhibitor project, primary screen (AID 1143); details: higher = more signal, called active from +8 up or from −8 down;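 note: Huh7 hepatoma cells carrying a hepatitis C replication reporter with no stimulus; test concentration not given here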
[3] = Pseudomonas biofilm growth suppression – PAO1 strain, BacTiter-Glo luminescence, LB-PBS, primary screen (AID 1144); details: P. aeruginosa PAO1 biofilm, 12 h, higher = more signal
[4] = basal CRE-LacZ reporter activity in PC12 – cell-based, unstimulated, primary screen (AID 1145); details: no forskolin, luminescence, 4.5 h, higher = more signal, called active from +8 up or from −8 down
[5] = forskolin-driven CRE-LacZ activity in PC12 – cell-based, CRE-LacZ reporter, forskolin-stimulated, primary screen (AID 1146); details: luminescence, 4.5 h, higher = more signal, called active from +8 up or from −8 down;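 note: PC12 cells with 6xCRE LacZ reporter stimulated by forskolin 10 µM; beta-galactosidase reporter signal reflecting CREB driven transcription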
[6] = target: Streptavidin (Streptomyces avidinii) (UniProt P22629); assay: compounds binding control protein streptavidin – biophysical, small-molecule microarray, 635/667 nm fluorescence, artefact control for SMM compound annotation, primary screen (AID 1147); details: higher = more signal;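 note: signal reflects streptavidin binding to arrayed compounds as a control protein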
Chain of Streptavidin (Streptomyces avidinii) (P22629 whole entry, looked up): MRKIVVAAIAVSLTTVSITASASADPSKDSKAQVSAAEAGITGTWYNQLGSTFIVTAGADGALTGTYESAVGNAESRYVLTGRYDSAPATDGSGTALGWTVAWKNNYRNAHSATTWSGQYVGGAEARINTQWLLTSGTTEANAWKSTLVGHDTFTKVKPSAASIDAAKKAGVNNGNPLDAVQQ

[7] = probe aInhba binding on compound microarray – biochemical, small-molecule microarray, 635/667 nm fluorescence, primary screen (AID 1148); details: higher = more signal;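 note: score merges 667nm spot fluorescence with signal-to-noise for antibody binding to printed compounds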
Torsin-1A (Homo sapiens) [8] = target: Torsin-1A (Homo sapiens) (UniProt O14656); assay: TOR1A wild-type binding on microarray – cell lysate, small-molecule microarray, lysate, 635/667 nm, primary screen (AID 1149); details: COS7 hTOR1A-WT lysate, 635 nm fluorescence, higher = more signal
Chain of Torsin-1A (Homo sapiens) (O14656 whole entry, looked up): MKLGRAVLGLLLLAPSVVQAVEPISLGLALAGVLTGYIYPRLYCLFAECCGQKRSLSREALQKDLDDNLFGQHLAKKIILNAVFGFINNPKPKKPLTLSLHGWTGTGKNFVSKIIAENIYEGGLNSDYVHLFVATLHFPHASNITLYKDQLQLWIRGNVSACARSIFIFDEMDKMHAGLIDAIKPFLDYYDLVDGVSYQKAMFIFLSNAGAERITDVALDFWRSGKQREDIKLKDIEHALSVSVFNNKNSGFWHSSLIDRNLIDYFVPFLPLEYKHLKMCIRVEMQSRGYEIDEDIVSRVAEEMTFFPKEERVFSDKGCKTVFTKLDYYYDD

Torsin-1A (Homo sapiens) [9] = target: Torsin-1A (Homo sapiens) (UniProt O14656); assay: torsin A mutant lysate binding on microarrays – cell lysate, small-molecule microarray, COS7 lysate, 635/667 nm fluorescence, primary screen (AID 1150); details: COS7 hTOR1A mutant lysate, 635 nm fluorescence, higher = more signal;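 note: score pools 667 nm emission and signal to noise measuring lysate protein binding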
[10] = test system: Sonic hedgehog protein (Shh); assay: Sonic hedgehog microarray binding compounds – biochemical, small-molecule microarray, 635/667 nm fluorescence, primary screen (AID 1151); details: 635 nm fluorescence, higher = more signal;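 note: Shh protein binding to compounds spotted on small-molecule microarray slides; score combines spot fluorescence intensity with signal-to-noise across triplicate slides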

Structure (SMILES)	composite z-score [1]	z-score [2]	z-score [3]	z-score [4]	z-score [5]	composite z-score [6]	composite z-score [7]	composite z-score (Torsin-1A (Homo sapiens) [8])	composite z-score (Torsin-1A (Homo sapiens) [9])	composite z-score [10]
CCCCC(=C=CC[C@H](O)c1cccc(OCCO)c1)C[C@H](O)c1cc(Cl)cc(Cl)c1O	0.252	-0.705 (inactive)	-0.915 (inactive)	1.66 (inactive)	0.0904 (inactive)	0.428	-0.0675	0.437	0.906	1.84
O=C1c2ccccc2[C@](Cc2ccccc2I)(C(=O)NCCN2CCOCC2)[C@H](c2ccc(CO)cc2)N1Cc1ccccc1C(F)(F)F	0.0104	-3.41 (inactive)	0.588 (inactive)	0.0909 (inactive)	0.655 (inactive)	0.515	-0.038	0.717	0.469	0.468
CN(C)C(=O)[C@]1(CCS(=O)(=O)c2ccccc2)N=C(c2ccc(OCCCO)cc2)O[C@@H]1c1ccccc1CN=[N+]=[N-]	0.485	-0.915 (inactive)	-0.813 (inactive)	0.0686 (inactive)	0.236 (inactive)	1.54	-0.0332	0.408	0.927	-0.405
O=C1C2C=CC(C(O)C3CC=CCC3)N(Nc3ccc([N+](=O)[O-])cc3)C2C(=O)N1c1ccccc1 (stereo not given)	0.632	-0.574 (inactive)	-0.917 (inactive)	1.23 (inactive)	1.13 (inactive)	0.941	0.74	0.26	0.483	0.606
CC(C)N1C(=O)[C@@]2(Cc3ccccc31)c1ccccc1C(=O)N(Cc1ccccc1C(F)(F)F)[C@H]2c1ccc(CO)cc1	0.15	-0.222 (inactive)	-0.121 (inactive)	0.155 (inactive)	0.176 (inactive)	-0.0569	0.46	-0.375	-0.139	0.376
CCCCCCc1nc(Cc2cc(OC)c(OC)c(OC)c2)c(C)c2c1[Si](C(C)C)(C(C)C)OC2	0.0854	-3.36 (inactive)	-1.44 (inactive)	0.367 (inactive)	-0.634 (inactive)	-0.0336	0.0275	0.246	0.0486	0.372
O=C1O[C@@H](c2ccccc2)[C@@H](c2ccccc2)N2[C@@H](c3ccc(OCCO)cc3)[C@]3(C(=O)Nc4ccc(C#CC5=CCCCC5)cc43)[C@@H](C(=O)Nc3nc4ccccc4s3)[C@H]12	0.256	-1.89 (inactive)	-1.2 (inactive)	-0.698 (inactive)	-0.797 (inactive)	0.549	-0.145	-0.0561	0.0025	1.43
Cc1ccc(S(=O)(=O)N2[C@@H](c3ccccc3)C(C(=O)O)=CC[C@H]2c2ccc(F)cc2)cc1	0.148	-1.85 (inactive)	-0.8 (inactive)	-0.676 (inactive)	0.398 (inactive)	1.4	0.0403	1.33	1.64	0.193
COCCOC(=O)N1C(=O)[C@@]2(c3cc(C#CC4(O)CCCCCC4)ccc31)[C@H](C(N)=O)[C@H]1C(=O)O[C@H](c3ccccc3)[C@H](c3ccccc3)N1[C@@H]2c1ccc(OCCO)cc1	0.309	-4.36 (inactive)	-0.295 (inactive)	0.362 (inactive)	0.0846 (inactive)	0.84	0.201	0.838	0.637	1.24
O=C1O[C@H](c2ccccc2)[C@H](c2ccccc2)N2[C@H]1[C@@H](C(=O)O)[C@]1(C(=O)Nc3ccc(C#CC4(O)CCCCCC4)cc31)[C@H]2c1ccccc1OCCO	0.455	-2.05 (inactive)	1.27 (inactive)	17.9 (active)	21.5 (active)	1.41	0.397	0.541	-0.462	0.721
O=C(NCC(F)(F)F)[C@@H]1c2ccccc2C(=O)N(Cc2cc(C(F)(F)F)cc(C(F)(F)F)c2)[C@H]1c1ccc(CO)cc1	0.362	-1.49 (inactive)	-0.483 (inactive)	0.701 (inactive)	-1 (inactive)	-0.49	0.0074	0.325	0.201	0.363
C=C1C(=O)C=C2CN(C(=O)c3ccccc3)[C@@](Cc3ccc(F)cc3)(C(=O)OC)[C@@H]12	0.272	-5.23 (inactive)	1.1 (inactive)	-0.375 (inactive)	-2.15 (inactive)	1.87	0.49	0.172	0.73	-0.0536
COCCOC(=O)N1C(=O)[C@@]2(c3cc(C#CCNC(N)=O)ccc31)[C@H](C(=O)Nc1nc3ccccc3s1)[C@H]1C(=O)O[C@H](c3ccccc3)[C@H](c3ccccc3)N1[C@@H]2c1ccc(O)cc1	0.0623	0.284 (inactive)	0.326 (inactive)	-0.168 (inactive)	-0.227 (inactive)	0.753	0.189	-0.227	-0.023	0.527
C=C(COC)/C(=C/C[C@@H](OC(C)=O)c1cccc(OCCO)c1)c1cnc2ccccc2c1	0.603	-2.14 (inactive)	0.0432 (inactive)	2.53 (inactive)	-0.444 (inactive)	0.897	-0.0131	0.14	0.499	1.83
[N-]=[N+]=NCc1ccccc1[C@H]1OC(c2ccc(OCCCO)cc2)=N[C@@]1(Cc1ccccc1N=[N+]=[N-])C(=O)O	0.322	-1.16 (inactive)	0.159 (inactive)	-0.137 (inactive)	-0.763 (inactive)	1.55	0.147	0.136	0.691	-0.141
CN(C)CCCC[C@@H]1NC(=O)[C@H]2C[C@@H](C(=O)NCCCCCCNC(=O)CS)[C@@H](c3cccc(OCCO)c3)N2C1=O	0.1	1.17 (inactive)	-0.444 (inactive)	-0.809 (inactive)	-1.09 (inactive)	0.0448	-0.101	0.0638	0.767	0.871
COC(=O)c1ccc(OC)c(/C=C\CC(OC(=O)c2ccncc2)c2ccccc2)c1 (stereo not given)	0.114	-3.7 (inactive)	-0.526 (inactive)	12.5 (active)	-1.88 (inactive)	1.79	-0.154	0.217	0.292	1.14
COC(=O)C1=CC(CCCO)=CC(c2ccc(CN3CCCC3)cc2)N(C)C=C1C(=O)OC (stereo not given)	0.408	0.209 (inactive)	0.0505 (inactive)	-0.464 (inactive)	-0.0736 (inactive)	0.532	0.0658	-1.01	-0.418	-0.284
O=C1O[C@H](c2ccccc2)[C@H](c2ccccc2)N2[C@H]1[C@@H](C(=O)N1CCN(c3ncccn3)CC1)[C@]1(C(=O)Nc3ccc(C#CC4(O)CCCCCC4)cc31)[C@H]2c1ccc(O)cc1	0.675	-2.43 (inactive)	-0.759 (inactive)	-0.258 (inactive)	-0.296 (inactive)	-0.0103	0.096	0.574	0.0774	1.93
O=C1OC[C@@H](c2ccccc2)n2cc(/C=C/c3ccccc3)cc21	0.044	-4.14 (inactive)	0.927 (inactive)	9.55 (active)	-0.54 (inactive)	0.723	-0.0933	-1.43	-0.565	0.319
COC(=O)[C@@]1(Cc2ccc(F)cc2)[C@@H]2C(=CC(=O)[C@H]2CC(=O)C(=O)N2CCCC2)CN1C(=O)c1ccccc1	1.74	-4.86 (inactive)	0.137 (inactive)	-0.189 (inactive)	1.86 (inactive)	0.696	0.731	0.448	1.01	1.82
COCCCNC(=O)[C@@]1(Cc2ccccc2I)c2ccccc2C(=O)N(Cc2ccccc2OC)[C@H]1c1ccc(CO)cc1	-0.43	-3.39 (inactive)	0.767 (inactive)	0.531 (inactive)	-0.797 (inactive)	-0.67	-0.162	0.884	0.431	-0.845
CC(C)N1C(=O)[C@@]2(Cc3ccccc31)c1ccccc1C(=O)N(Cc1ccccc1)[C@H]2c1ccc(CO)cc1	0.164	0.629 (inactive)	0.0609 (inactive)	-0.114 (inactive)	0.467 (inactive)	-0.439	-0.119	0.291	-0.182	0.462
CC(C)c1ccc(NN2C(C(O)C(C)c3ccccc3)C=CC3C(=O)N(c4ccccc4)C(=O)C32)cc1 (stereo not given)	0.981	0.0469 (inactive)	-0.692 (inactive)	0.619 (inactive)	0.939 (inactive)	2.11	0.864	0.326	1.12	0.461
O=C(O)C1=CC[C@H]2C(=O)N(c3ccccc3)C(=O)[C@@H]12	0.144	0.704 (inactive)	0.317 (inactive)	0.173 (inactive)	0.676 (inactive)	1.22	0.0448	1	0.448	-0.323
CN1C(=O)C2CC=C(C3=CCO[C@@H]3[C@H]3CCCN3S(=O)(=O)c3ccccc3[N+](=O)[O-])CC2C1=O (stereo not given in full)	0.0169	0.459 (inactive)	0.0769 (inactive)	-0.505 (inactive)	1.14 (inactive)	-0.102	0.0516	-0.23	-0.282	-0.151
O=C1C2C=CC(C(O)c3ccccn3)N(Nc3ccc([N+](=O)[O-])cc3)C2C(=O)N1c1ccccc1 (stereo not given)	0.333	-0.476 (inactive)	-0.277 (inactive)	0.379 (inactive)	-0.0636 (inactive)	1.24	0.0589	-0.146	0.098	0.04
COC(=O)[C@@]1(Cc2ccccc2)[C@H]2c3cc(C(=O)N(C)C)n(Cc4nc5ccccc5[nH]4)c3C[C@H]2CN1C(=O)c1ccccc1	0.118	-2.07 (inactive)	-0.142 (inactive)	0.959 (inactive)	-0.0536 (inactive)	1.26	0.337	0.626	0.853	-0.441
